We go through 5 molecules from PubChem BioAssay.

Assay [1] can be described thus: small molecules captured by biotinylated probe aFSTL3 – biochemical, small-molecule microarray, fluorescence 635/667, stem cell growth factor project, primary screen (AID 1064).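 Also: measures binding of the biotinylated anti-FSTL3 antibody to printed compounds.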 The following applies: higher = more signal.
Assay [2] is described as follows: binders from COS7 lysate, DM2A8 probe, primary screen, torsin A project, cell lysate, small-molecule microarray, fluorescence 635/667 (AID 1065). The conditions noted are these: higher = more signal, COS7 lysate expressing mutant human TOR1A.
A short description of assay [3]: small molecules captured by biotinylated probe aFGF2 – biochemical, small-molecule microarray, fluorescence 635/667, stem cell growth factor project, primary screen (AID 1067).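 Also: measures binding of biotinylated aFGF2 protein to printed compounds on slides; z-score merges feature fluorescence and signal-to-noise across triplicate slides.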 The following applies: higher = more signal.
Assay [4] can be described thus: small molecules captured by biotinylated probe aFGF10 – biochemical, small-molecule microarray, fluorescence 635/667, stem cell growth factor project, primary screen (AID 1071).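 Also: score merges 667 nm spot intensity and signal to noise from triplicate slides.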 The following applies: higher = more signal.
The target of assay [5] is Neurogenic locus notch homolog protein 2 (Homo sapiens) (UniProt Q04721). Briefly: small molecules binding Notch2 protein – biochemical, small-molecule microarray, 635 nm fluorescence, stem cell growth factors, primary screen (AID 1073). The conditions noted are these: higher = more signal.
Chain of Neurogenic locus notch homolog protein 2 (Homo sapiens) (Q04721 whole entry, looked up, canonical isoform): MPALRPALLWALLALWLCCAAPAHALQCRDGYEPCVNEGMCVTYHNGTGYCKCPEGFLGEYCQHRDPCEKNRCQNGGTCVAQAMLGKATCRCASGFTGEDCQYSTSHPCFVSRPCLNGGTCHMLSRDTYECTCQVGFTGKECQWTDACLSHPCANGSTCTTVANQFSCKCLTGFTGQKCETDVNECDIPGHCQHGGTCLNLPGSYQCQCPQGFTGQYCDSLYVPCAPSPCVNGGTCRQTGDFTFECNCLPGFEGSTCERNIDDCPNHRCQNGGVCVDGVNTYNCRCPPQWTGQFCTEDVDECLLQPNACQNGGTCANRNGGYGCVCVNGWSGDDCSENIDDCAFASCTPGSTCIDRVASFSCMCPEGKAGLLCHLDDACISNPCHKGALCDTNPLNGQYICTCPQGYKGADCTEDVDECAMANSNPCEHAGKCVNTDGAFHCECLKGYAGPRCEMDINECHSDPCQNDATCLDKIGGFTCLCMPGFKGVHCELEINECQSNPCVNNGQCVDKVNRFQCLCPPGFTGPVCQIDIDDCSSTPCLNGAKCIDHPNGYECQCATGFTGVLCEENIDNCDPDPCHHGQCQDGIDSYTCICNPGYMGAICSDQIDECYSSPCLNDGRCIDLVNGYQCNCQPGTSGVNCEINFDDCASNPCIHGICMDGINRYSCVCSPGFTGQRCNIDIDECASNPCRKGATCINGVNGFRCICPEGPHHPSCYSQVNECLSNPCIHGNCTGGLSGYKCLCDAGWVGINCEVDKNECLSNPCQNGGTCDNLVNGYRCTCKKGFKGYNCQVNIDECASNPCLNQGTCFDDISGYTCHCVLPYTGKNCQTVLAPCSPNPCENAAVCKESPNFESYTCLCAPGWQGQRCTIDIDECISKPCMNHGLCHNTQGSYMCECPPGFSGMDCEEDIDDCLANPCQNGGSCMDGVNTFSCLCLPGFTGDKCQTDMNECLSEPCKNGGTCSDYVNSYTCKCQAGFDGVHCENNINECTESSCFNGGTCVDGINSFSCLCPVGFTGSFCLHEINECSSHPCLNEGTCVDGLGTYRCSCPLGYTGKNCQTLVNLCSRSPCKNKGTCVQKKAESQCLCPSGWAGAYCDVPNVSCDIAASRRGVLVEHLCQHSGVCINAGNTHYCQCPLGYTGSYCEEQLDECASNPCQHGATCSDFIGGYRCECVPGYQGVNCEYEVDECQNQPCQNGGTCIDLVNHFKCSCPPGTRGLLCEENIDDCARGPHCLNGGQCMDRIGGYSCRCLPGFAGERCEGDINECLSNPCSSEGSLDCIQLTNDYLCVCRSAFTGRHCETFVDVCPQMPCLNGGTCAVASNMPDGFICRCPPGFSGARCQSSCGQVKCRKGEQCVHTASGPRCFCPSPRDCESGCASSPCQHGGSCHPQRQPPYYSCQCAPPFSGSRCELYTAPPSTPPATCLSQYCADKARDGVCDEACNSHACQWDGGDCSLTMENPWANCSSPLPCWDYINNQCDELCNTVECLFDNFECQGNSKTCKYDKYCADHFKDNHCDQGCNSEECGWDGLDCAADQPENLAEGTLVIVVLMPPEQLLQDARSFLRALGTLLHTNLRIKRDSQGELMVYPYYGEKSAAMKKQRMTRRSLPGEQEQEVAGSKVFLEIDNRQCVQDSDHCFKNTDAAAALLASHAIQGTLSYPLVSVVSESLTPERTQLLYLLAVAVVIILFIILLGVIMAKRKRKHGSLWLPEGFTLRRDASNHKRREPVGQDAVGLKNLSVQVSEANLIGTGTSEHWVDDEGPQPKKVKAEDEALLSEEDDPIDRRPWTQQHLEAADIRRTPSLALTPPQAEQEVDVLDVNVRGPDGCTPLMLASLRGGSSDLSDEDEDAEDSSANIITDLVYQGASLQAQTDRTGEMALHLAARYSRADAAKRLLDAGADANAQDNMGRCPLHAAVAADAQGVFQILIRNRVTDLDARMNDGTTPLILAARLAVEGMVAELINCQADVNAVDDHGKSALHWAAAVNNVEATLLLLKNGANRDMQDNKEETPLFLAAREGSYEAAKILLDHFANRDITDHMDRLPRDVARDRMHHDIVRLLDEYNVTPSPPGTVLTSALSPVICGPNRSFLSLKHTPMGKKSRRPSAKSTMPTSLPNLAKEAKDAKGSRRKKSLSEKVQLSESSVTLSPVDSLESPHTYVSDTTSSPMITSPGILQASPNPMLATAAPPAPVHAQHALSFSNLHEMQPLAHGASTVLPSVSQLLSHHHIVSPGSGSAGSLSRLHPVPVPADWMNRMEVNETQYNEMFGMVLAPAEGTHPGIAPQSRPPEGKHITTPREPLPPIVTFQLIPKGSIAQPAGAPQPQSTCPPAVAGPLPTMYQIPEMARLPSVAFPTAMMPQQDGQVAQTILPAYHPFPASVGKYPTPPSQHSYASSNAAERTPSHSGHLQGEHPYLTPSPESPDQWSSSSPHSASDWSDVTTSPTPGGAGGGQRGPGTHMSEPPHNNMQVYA
Assay [6] deals with Pro-neuregulin-1, membrane-bound isoform (Homo sapiens) (UniProt Q02297). The assay is described as follows: small molecules binding neuregulin-1 protein – biochemical, small-molecule microarray, fluorescence 635/667, psychiatric disease protein project, primary screen (AID 1075).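 Also: score combines 667 nm spot fluorescence with signal to noise.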 The following applies: NRG1 binding, 635 nm fluorescence, higher = more signal.
Chain of Pro-neuregulin-1, membrane-bound isoform (Homo sapiens) (Q02297 whole entry, looked up, the tested form may be a part, canonical isoform): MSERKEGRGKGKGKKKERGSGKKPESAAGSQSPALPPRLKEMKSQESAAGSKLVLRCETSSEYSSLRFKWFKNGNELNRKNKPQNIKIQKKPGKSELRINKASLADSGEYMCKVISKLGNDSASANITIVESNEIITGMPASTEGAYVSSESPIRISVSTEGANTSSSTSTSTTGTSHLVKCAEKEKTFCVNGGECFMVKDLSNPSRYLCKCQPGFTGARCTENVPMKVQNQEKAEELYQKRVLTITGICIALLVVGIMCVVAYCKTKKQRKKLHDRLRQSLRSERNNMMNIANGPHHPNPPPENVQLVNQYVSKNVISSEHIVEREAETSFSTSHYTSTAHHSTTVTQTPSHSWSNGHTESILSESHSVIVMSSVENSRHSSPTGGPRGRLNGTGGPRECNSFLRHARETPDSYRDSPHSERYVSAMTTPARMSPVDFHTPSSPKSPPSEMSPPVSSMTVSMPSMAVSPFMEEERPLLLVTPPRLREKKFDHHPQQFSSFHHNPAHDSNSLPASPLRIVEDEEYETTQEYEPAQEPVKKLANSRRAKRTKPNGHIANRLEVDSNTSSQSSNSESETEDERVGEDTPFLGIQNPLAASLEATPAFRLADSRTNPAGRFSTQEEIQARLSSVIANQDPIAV
Assay [7] deals with Neuregulin-1 EGF-like domain. The assay is described as follows: small molecules binding NRG1 EGF domain – biochemical, small-molecule microarray, 635 nm fluorescence, primary screen (AID 1081).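 Also: binding of the protein to compounds printed on small-molecule microarray slides.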 The following applies: higher = more signal.
Assay [8] can be described thus: FRG1 expression reporter modulators in myotubes – cell-based, C2C12 myotubes, firefly/Renilla luciferase, luminescence, FRG1 inhibition for FSHD, primary screen (AID 1084). The conditions noted are these: FRG1 promoter luciferase, higher = more signal, called active from +8 up or from −8 down.
The nature of assay [9]: small molecules captured by biotinylated probe aFST – biochemical, small-molecule microarray, fluorescence 635/667, stem cell growth factor project, primary screen (AID 1086).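 Also: score merges 667 nm fluorescence with signal-to-noise of each printed compound spot.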 The following applies: higher = more signal.
A short description of assay [10]: binders of probe aHhip on microarray, primary screen, stem cell growth factor project, biochemical, small-molecule microarray, fluorescence 635/667 (AID 1087).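 Also: score merges spot fluorescence at 667nm with spot signal to noise ratio.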 The conditions noted are these: higher = more signal.
The test system of assay [11] is PRMT1 (protein arginine N-methyltransferase 1). Briefly: small molecules binding arginine methyltransferase PRMT1 – biochemical, small-molecule microarray, 635 nm fluorescence, primary screen (AID 1088).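 Also: binding of Prmt1 protein to compounds spotted on small-molecule microarray slides.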 The conditions noted are these: higher = more signal.
Assay [12] is described as follows: growth effects on S. cerevisiae YJM789 – YJM789 clinical isolate, OD600, 24 h, basal, primary screen (AID 1089).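 Also: growth of clinical yeast isolate S. cerevisiae YJM 789 seeded 1000 cells per well; test concentration not given here.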 The conditions noted are these: higher = more signal, called active from +8 up or from −8 down.
Assay [13] in a line: S. pombe growth modifiers, basal conditions – strain 972, OD600, 24 h, no modulator, primary screen (AID 1090).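 Also: basal condition with compound alone and no growth modifier present; test concentration not given here.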 The conditions noted are these: S. pombe 972 growth, higher = more signal, called active from +8 up or from −8 down.
Assay [14] in a line: budding yeast growth modifiers under rapamycin – strain BY4716, OD600, 96 h, primary screen (AID 1091). Also: test concentration not given here. The following applies: S. cerevisiae BY4716 + rapamycin, higher = more signal, called active from +8 up or from −8 down.
Assay [15] has as its target Torsin-1A-interacting protein 2 (Homo sapiens) (UniProt Q8NFQ8). Briefly: small molecules binding lysate-expressed LULL1 – cell lysate, human LULL1 lysate, 635/667 nm fluorescence, primary screen (AID 1092).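 Also: score merges per-feature 667 nm fluorescence with signal-to-noise.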 The conditions noted are these: small-molecule microarray, hLULL1 lysate binding, 635 nm fluorescence; higher = more signal.
A short description of assay [16]: optical density change of DRC41 E. coli – strain DRC41, OD650, 24 h, E. coli filamentation project, primary screen (AID 1093).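 Also: MC1000 strain lacking acrAB efflux and sulA so SOS filamentation is blocked; test concentration not given here.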 The conditions noted are these: E. coli DRC41 growth, higher = more signal, called active from +8 up or from −8 down.
Assay [17] in a line: probe aLefty2 binding to arrayed compounds – biochemical, biotinylated probe, 635/667 nm fluorescence, primary screen (AID 1094).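 Also: score merges spot fluorescence near 667 nm with spot signal-to-noise ratio.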 The conditions noted are these: small-molecule microarray, higher = more signal.
In assay [18] the test system is Noggin (protein binding on small-molecule microarray). Briefly: small molecules binding Noggin protein – biochemical, 635/667 nm fluorescence, primary screen (AID 1095).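 Also: score merges 667 nm feature fluorescence with signal to noise over triplicate slides.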 The conditions noted are these: 635 nm fluorescence, higher = more signal.
In assay [19] the target is Neurogenic locus notch homolog protein 3 (Homo sapiens) (UniProt Q9UM47). Briefly: small molecules binding NOTCH3 protein – biochemical, 635/667 nm fluorescence, primary screen (AID 1096). The conditions noted are these: small-molecule microarray, 635 nm fluorescence, higher = more signal.
Assay [20] in a line: probe aEGFR binding to arrayed compounds – biochemical, biotinylated probe, 635/667 nm fluorescence, primary screen (AID 1097).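 Also: probe is a biotinylated anti-EGFR antibody binding compounds printed on slides; score combines fluorescence near 667 nm and signal to noise of each spot.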 The following applies: small-molecule microarray, higher = more signal.

SMILES strings stand for the structures. The source made the active and inactive calls.

Chain of Torsin-1A-interacting protein 2 (Homo sapiens) (Q8NFQ8 whole entry, looked up): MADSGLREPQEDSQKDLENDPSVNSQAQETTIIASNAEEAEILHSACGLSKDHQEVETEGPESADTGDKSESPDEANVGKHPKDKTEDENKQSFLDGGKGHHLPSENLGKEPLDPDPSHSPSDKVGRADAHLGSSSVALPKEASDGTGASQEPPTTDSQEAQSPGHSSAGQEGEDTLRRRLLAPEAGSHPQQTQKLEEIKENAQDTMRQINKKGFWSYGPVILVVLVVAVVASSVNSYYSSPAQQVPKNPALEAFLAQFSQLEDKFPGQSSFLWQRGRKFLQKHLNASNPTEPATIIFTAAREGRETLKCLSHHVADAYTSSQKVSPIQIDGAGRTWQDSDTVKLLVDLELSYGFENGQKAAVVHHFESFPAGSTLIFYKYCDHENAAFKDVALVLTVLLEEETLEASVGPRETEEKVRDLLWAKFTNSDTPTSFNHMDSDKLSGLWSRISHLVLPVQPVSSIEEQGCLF

Regarding `C=C[C@@H](C)[C@H](O)c1ccc(OCCO)cc1`, the composite z-score is 0.684 in assay [1]; -1.91 in assay [2]; -0.182 in assay [3]; -0.84 in assay [4]; -1.67 in [5]; -0.0655 in assay [6]. Besides, the composite z-score in assay [7] is 1.04; in [9] it was -1.06; in [10] it was -0.236; in assay [11], -0.365; in [15] it was 1.14; in assay [17], -0.225. Further, the values for the composite z-score in [18], in [19] and in [20] were -1.34, -0.743 and -0.37, respectively. Besides, the z-score in [8] was 5.39 (inactive); in assay [12], 0.217 (inactive); in [13], -0.297 (inactive); in assay [14], -0.0577 (inactive); in [16], -0.0261 (inactive).
Take `COC(=O)[C@@]1(Cc2ccc(OC)cc2)[C@H]2c3cc(C(=O)N4CCCC4)n(Cc4cc(C)n(C)n4)c3C[C@H]2CN1C(=O)c1ccccc1`: the composite z-score in assay [1] came out at 0.404; in [2], 0.0011; in [3] it was 0.37; in assay [4], 1.3; in assay [5], 1.76; in assay [6] it was 2.16. The composite z-score worked out at 1.33 in assay [7]; 0.821 in assay [9]; 2.67 in [10]; 0.481 in assay [11]; 3.85 in [15]; 0.724 in [17]. Besides, the composite z-score in assay [18] is -0.513; in [19] it was 1.04; in [20] it was 0.701. The z-score in [8] is 0.301 (inactive); in assay [12], -0.102 (inactive); in assay [13], 1.31 (inactive); in [14], 0.202 (inactive); in assay [16], -0.265 (inactive).
As to `O=C1O[C@H](c2ccccc2)[C@H](c2ccccc2)N2[C@H]1[C@@H](C(=O)N1CCCCCCC1)[C@]1(C(=O)Nc3ccc(C#CC4(O)CCCCCC4)cc31)[C@H]2c1ccc(O)cc1`, the composite z-score in [1] was found to be 3.63; in [2] it was 1.42; in assay [3], 0.807; in assay [4] it was 0.822; in assay [5], 1.36; in assay [6] it was 1.36. For the same molecule, the composite z-score in assay [7] amounted to 1.2; in assay [9], 2.97; in assay [10], 0.697; in assay [11] it was 1.54; in assay [15] it was 3.97; in assay [17], 1.65. Besides, the composite z-score in [18] is 1.78; in assay [19], 1.06; in assay [20] it was 1.35. Also, the z-score in [8] is -2.46 (inactive); in [12] it was 0.666 (inactive); in assay [13] it was 0.73 (inactive); in [14] it was 1.19 (inactive); in [16], 0.408 (inactive).
Take `COc1ccc([Si](C)(C)[C@@H]2[C@@H](CCn3cc([C@H](O)c4ccccc4)nn3)O[C@]3(C(=O)N(Cc4cccc(N5C(=O)c6cccc7cccc5c67)c4)c4ccccc43)[C@H]2C)cc1`: the composite z-score in [1] was 0.022; in [2], -0.362; in assay [3], -0.146; in [4] it was -0.472; in assay [5], -0.643; in [6] it was 0.173. Further, the composite z-score is 0.741 in assay [7]; -0.0472 in assay [9]; -0.309 in [10]; 0.645 in [11]; 0.98 in assay [15]; -0.139 in assay [17]. Besides, the composite z-score in [18] was -0.319; in [19] it was -0.048; in assay [20], -0.182. Also, the z-score in assay [8] was -0.814 (inactive); in assay [12] it was 0.738 (inactive); in [13], 1.21 (inactive); in assay [14] it was 2.54 (inactive); in assay [16], -0.143 (inactive).
Take `COCCOC(=O)N1C(=O)[C@@]2(c3ccccc31)[C@H](c1ccc(OCCO)cc1)N1[C@H](c3ccccc3)[C@H](c3ccccc3)OC(=O)[C@H]1[C@@H]2C(=O)N1CCCCCCC1`: the composite z-score in assay [1] is 4.01; in assay [2] it was 2.82; in assay [3], 1.05; in [4] it was 1.52; in assay [5], 1.86; in [6], 3.07. Moreover, the composite z-score in [7] was 1.54; in assay [9], 3.82; in assay [10] it was 2.75; in [11] it was 1.54; in assay [15] it was 5.18; in [17] it was 1.83. Besides, the composite z-score was determined as 2.45 in assay [18], 1 in assay [19] and 1.43 in [20]. Besides, the z-score is -3.1 (inactive) in [8]; 0.178 (inactive) in assay [12]; 0.182 (inactive) in assay [13]; 2.92 (inactive) in assay [14]; -0.504 (inactive) in assay [16].
